The assay in a line: reversers of MRP drug resistance, dose response, cell-based (AID 741). Particulars: MRP-overexpressing cells, viability with/without cytotoxic drug; slope difference: measured here: slope difference tox minus reversal, stronger effect = higher value; toxicity enhancement factor: stronger effect = higher value; viability: measured here: viability series, compound alone, at 10 µM, stronger effect = lower value.

Results filed as inconclusive are left out. Activity calls are given as the source filed them. Rule as the data show it: active = toxicity enhancement factor above about 0.054; inconclusive = between about 0.00067 and that limit; inactive = weaker than that.

With `O=C(NCCCn1ccnc1)c1sc2cccc(F)c2c1Cl`, the slope difference was -0.0975; the toxicity enhancement factor is -0.001 (inactive); the viability – broadly, a read-out of living cells in per cent, often relative to untreated cells – worked out at 96.9%.

In the case of `COC(=O)C(C)Sc1nnc2n(-c3cccc(C)c3)c(=O)c3c4c(sc3n12)CCCC4` (configuration not stated), the slope difference amounted to 2.9, the toxicity enhancement factor is 0.061 (active) and the viability amounted to 85.9%.

For `COc1ccc(C(=O)Nc2nc3ccccc3[nH]2)cc1OC`, the slope difference was -0.0153, the toxicity enhancement factor is -0.0002 (inactive) and the viability amounted to 87.3%.

`Cc1cccc(Cn2c(NCC(C)O)nc3c2c(=O)n(C)c(=O)n3C)c1` (configuration not stated): the slope difference is -0.509, the toxicity enhancement factor was -0.0055 (inactive) and the viability was 93.7%.

Regarding `Cc1ccc(/C=N/Nc2nc(Cl)c(Cl)cc2Cl)s1`, the slope difference was -0.0549, the toxicity enhancement factor was -0.0006 (inactive) and the viability is 99.8%.

`C=CCN1C(=O)/C(=C2/Sc3ccccc3N2C)SC1=Nc1c(C)n[nH]c1C`: the slope difference turned out to be 4.41, the toxicity enhancement factor is 0.241 (active) and the viability was 66.9%.

As for `COC(=O)Nc1ccc(S(=O)(=O)Nc2cccc3ccccc23)cc1`, the slope difference was -0.0221, the toxicity enhancement factor was -0.0003 (inactive) and the viability was determined as 77.7%.

`c1ccc2sc(N3CN(CCN4CCOCC4)CN(c4nc5ccccc5s4)C3)nc2c1`: the slope difference is -1.81, the toxicity enhancement factor is -0.0158 (inactive) and the viability was found to be 104%.

As for `Cc1ccc(N2C(N)=C(C#N)C(c3cccnc3)C3=C2CC(C)(C)CC3=O)cc1` (configuration not stated), the slope difference is 2.48, the toxicity enhancement factor is 0.0915 (active) and the viability came out at 57.5%.

With `CC(Cc1ccc(O)c(O)c1)C(C)Cc1ccc(O)c(O)c1` (configuration not stated), the slope difference was -0.864, the toxicity enhancement factor is -0.009 (inactive) and the viability is 86.2%.

For `CC(C)Cc1ccc(C(C)C(=O)O)cc1` (configuration not stated), the slope difference was -0.62, the toxicity enhancement factor is -0.0059 (inactive) and the viability is 93.7%.

Turning to `Cc1ccc(Cn2c(N3CCCCCC3)nc3c2c(=O)[nH]c(=O)n3C)cc1`, the slope difference is -0.91, the toxicity enhancement factor is -0.0097 (inactive) and the viability came to 88.2%.

Consider `COc1ccc(N2C(=O)C(Cl)=C(N3CCCC3)C2=O)cc1`, for which the slope difference is -0.145, the toxicity enhancement factor was -0.0016 (inactive) and the viability is 91.8%.

`CS(=O)(=O)Nc1ccc([N+](=O)[O-])cc1Oc1ccccc1`: the slope difference is -0.667, the toxicity enhancement factor was -0.0071 (inactive) and the viability amounted to 97.8%.

`COc1ccc(/C=C/C(=O)Nc2ccccc2C(=O)O)cc1OC`: the slope difference is -1.07, the toxicity enhancement factor was -0.0098 (inactive) and the viability was 95.7%.

Regarding `CCn1c(N)c(C(=O)N2CCOCC2)sc1=S`, the slope difference was -0.557, the toxicity enhancement factor was -0.0052 (inactive) and the viability was 101%.

Turning to `Clc1cnc(N/N=C/c2cccs2)c(Cl)c1`, the slope difference was -0.68, the toxicity enhancement factor is -0.0069 (inactive) and the viability was 96.8%.

As to `Cc1cc(C)cc(OCc2nnc(SCC(=O)c3ccc(Br)cc3)o2)c1`, the slope difference was -0.893, the toxicity enhancement factor is -0.0094 (inactive) and the viability is 92.3%.

On to `Cc1ccc(-n2ncc3c(N4CCN(c5ccccc5)CC4)ncnc32)c(C)c1`, for which the slope difference was -1.27, the toxicity enhancement factor was -0.037 (inactive) and the viability is 27.4%.

`CCCc1cc(Nc2c(C)n(C)n(-c3ccccc3)c2=O)n2c(nc3ccccc32)c1C#N`: the slope difference turned out to be 4.27, the toxicity enhancement factor is 0.0896 (active) and the viability turned out to be 97.6%.

Consider `CCCCNc1c2c3c(cccc3n(C)c1=O)C(=O)c1ccccc1-2`, for which the slope difference is -4.84, the toxicity enhancement factor is -0.0634 (inactive) and the viability is 32.4%.

For the compound `COCC(C)OC(=O)C(C#N)c1nc2ccccc2nc1N1CCN(Cc2ccccc2)CC1` (configuration not stated), the slope difference is -0.109, the toxicity enhancement factor is -0.0013 (inactive) and the viability was found to be 89.3%.

`CN1C(=O)C(CC(=O)Nc2ccc3c(c2)Cc2ccccc2-3)N(C)C1=O` (configuration not stated): the slope difference was -0.0851, the toxicity enhancement factor is -0.0009 (inactive) and the viability came to 94.5%.

For the compound `COc1ccc(Cl)cc1C(=O)Nc1ccccc1N1CCN(C(=O)C(C)C)CC1`, the slope difference was -0.352, the toxicity enhancement factor is -0.0048 (inactive) and the viability came out at 75.7%.

With `CCCCSc1nnc2n(CCc3ccccc3)c(=O)c3c4c(sc3n12)COC(C)(C)C4`, the slope difference was 5.29, the toxicity enhancement factor is 0.189 (active) and the viability was determined as 84.4%.

As for `Cc1nc(N2CCN(C)CC2)c2sc(=S)n(-c3ccccc3)c2n1`, the slope difference came out at 2.3, the toxicity enhancement factor was 0.0596 (active) and the viability amounted to 64%.

As to `Cc1cccc2cc(CN(Cc3nnnn3Cc3ccco3)C3CCCC3)c3nnnn3c12`, the slope difference is -1.43, the toxicity enhancement factor is -0.027 (inactive) and the viability is 51.1%.

As for `c1ccc2c(c1)nc1n2CN(Cc2ccc3c(c2)OCO3)CN1`, the slope difference was -0.301, the toxicity enhancement factor is -0.0032 (inactive) and the viability was 85.8%.

`O=C(COc1ccccc1)N1CCN(c2ncnc3c2cnn3-c2ccccc2)CC1`: the slope difference was -0.402, the toxicity enhancement factor was -0.0084 (inactive) and the viability came out at 53.8%.

As for `COc1ccc(C(c2nnnn2C(C)(C)C)N2CCN(c3nc4ccccc4s3)CC2)cc1OC` (configuration not stated), the slope difference is -1.39, the toxicity enhancement factor is -0.0199 (inactive) and the viability was determined as 71.9%.

`CCCCCC(O)c1cccc(OCc2ccc3ccccc3n2)c1` (configuration not stated): the slope difference was -0.009, the toxicity enhancement factor is -0.0001 (inactive) and the viability came to 102%.

Regarding `Cc1nc(C)c(C)nc1C`, the slope difference was -0.412, the toxicity enhancement factor was -0.004 (inactive) and the viability was 98.8%.

Regarding `Cc1ccc(-c2nc3ncccn3c2NC2CCCCC2)o1`, the slope difference turned out to be 2.81, the toxicity enhancement factor was 0.0632 (active) and the viability came out at 79.5%.

`Cn1ccnc1-c1nc2ccccc2[nH]c1=O`: the slope difference was -0.138, the toxicity enhancement factor was -0.0015 (inactive) and the viability was 92.3%.

With `CC(C)(C)C(=O)[C@@H]1[C@@H]2C(=O)N(C3CCCCC3)C(=O)[C@@H]2[C@H]2c3ccccc3C=CN12`, the slope difference is 2.83, the toxicity enhancement factor is 0.061 (active) and the viability was 85.2%.

As to `CCc1cccc2c3c([nH]c12)C(CC)(CC(=O)O)OCC3` (configuration not stated), the slope difference is -0.174, the toxicity enhancement factor is -0.0019 (inactive) and the viability is 92.5%.

`CC1CN(c2nc3ccccn3c(=O)c2/C=C(\C#N)S(=O)(=O)c2ccccc2)CC(C)O1` (configuration not stated): the slope difference came out at 3.36, the toxicity enhancement factor is 0.0581 (active) and the viability came out at 93.3%.

With `O=C(CSc1nnc(CN2CCOCC2)n1-c1ccc(Cl)cc1)Nc1cc(Cl)ccc1O`, the slope difference was found to be 2.56, the toxicity enhancement factor is 0.0702 (active) and the viability was 67.3%.

Consider `CCCN1C2=C(C(=O)CC(C)(C)C2)C(c2ccc(F)cc2)C2=C1c1ccccc1C2=O` (configuration not stated), for which the slope difference came out at 3.28, the toxicity enhancement factor was 0.126 (active) and the viability came to 64.6%.

For the compound `CCN(CC)C(=O)CSc1nc2c(sc(=S)n2-c2ccccc2)c(=O)n1Cc1ccco1`, the slope difference worked out at 3.95, the toxicity enhancement factor is 0.0846 (active) and the viability was determined as 87.8%.

On to `CCOC(=O)N1CCC(Nc2c(Nc3cccc(CC)c3)c(=O)c2=O)CC1`, for which the slope difference is 5.23, the toxicity enhancement factor was 0.268 (active) and the viability amounted to 73.6%.

As for `CCOC(=O)Nc1ccc(S(=O)(=O)Nc2nccc(C)n2)cc1`, the slope difference is -0.237, the toxicity enhancement factor is -0.0025 (inactive) and the viability came to 97.4%.

Consider `Cc1ccc(N2C(N)=C(C#N)C(c3cccnc3)C3=C2CCCC3=O)cc1` (configuration not stated), for which the slope difference came out at 2.44, the toxicity enhancement factor is 0.0726 (active) and the viability came out at 62.7%.

In the case of `O=C1Nc2cc(C(=O)N3CCN(Cc4ccccc4)CC3)ccc2SC1N1CCOCC1` (configuration not stated), the slope difference was -0.0531, the toxicity enhancement factor is -0.0007 (inactive) and the viability amounted to 83.2%.

Consider `CC1(C)CC(=O)C2=C(C1)N(c1ccccc1)C(N)=C(C#N)C2c1ccccc1` (configuration not stated), for which the slope difference came to 3.21, the toxicity enhancement factor was 0.108 (active) and the viability was found to be 73.3%.

On to `CSc1nnc(-c2cc3ccccc3cc2O)n1C`, for which the slope difference is -0.153, the toxicity enhancement factor is -0.0016 (inactive) and the viability is 101%.

As to `CCOC(=O)c1sc(NC(=O)CSc2nnc(-c3ccco3)n2CC)c(C(=O)OCC)c1C`, the slope difference worked out at 3.89, the toxicity enhancement factor is 0.364 (active) and the viability turned out to be 54.8%.

As for `CCCn1c(=O)[nH]c(=O)c2[nH]cnc21`, the slope difference is -0.568, the toxicity enhancement factor is -0.0054 (inactive) and the viability was 101%.

Take `N#Cc1ccc(CSc2nnc(-c3cccs3)n2-c2ccccc2)cc1`: the slope difference is -0.904, the toxicity enhancement factor is -0.0117 (inactive) and the viability came to 79%.

Regarding `c1ccc(-c2nc(N3CCOCC3)c3ccccc3n2)nc1`, the slope difference was -2.79, the toxicity enhancement factor is -0.0278 (inactive) and the viability came out at 87%.

Consider `COC(=O)Nc1ccc(S(=O)(=O)N2c3ccccc3CCC2C)cc1` (configuration not stated), for which the slope difference is -2.95, the toxicity enhancement factor was -0.0581 (inactive) and the viability turned out to be 20.1%.

Turning to `CC(C(=O)O)c1ccc(-c2ccccc2)c(F)c1` (configuration not stated), the slope difference was -0.412, the toxicity enhancement factor is -0.0042 (inactive) and the viability is 89%.

Regarding `O=C(NCc1ccccn1)c1cn(CCc2ccccc2)nn1`, the slope difference is -0.117, the toxicity enhancement factor is -0.0012 (inactive) and the viability came out at 97.1%.

Regarding `COc1ccccc1Nc1nc(N)nc(CN2CCOCC2)n1`, the slope difference was -0.589, the toxicity enhancement factor is -0.0058 (inactive) and the viability came to 98.2%.

For `O=C(O)c1ccc(-n2nnnc2SCc2ccccc2)cc1`, the slope difference is -0.76, the toxicity enhancement factor was -0.0082 (inactive) and the viability stood at 88.7%.

As for `CCOc1ccccc1Nc1nc(N)nc(CN(C)C2CCCCC2)n1`, the slope difference was -0.105, the toxicity enhancement factor was -0.0012 (inactive) and the viability was 92.2%.

With `CC1(C)CC(=O)C2=C(C1)N(c1ccccc1)C(N)=C(C#N)C2c1cccnc1` (configuration not stated), the slope difference turned out to be 2.68, the toxicity enhancement factor is 0.105 (active) and the viability was found to be 60%.

For the compound `COc1ccc(C)cc1-n1c(N)c(C#N)c(C#N)c1-c1ccc(OC)c(OC)c1OC`, the slope difference was determined as 2.33, the toxicity enhancement factor is 0.077 (active) and the viability was 61.5%.

Regarding `CC(=O)Nc1ccc(S(=O)(=O)NCCC(=O)NCCc2ccc(F)cc2)cc1`, the slope difference is 0.0009, the toxicity enhancement factor is 0 (inactive) and the viability was 87.3%.

Consider `CCc1nc(SCC(=O)Nc2c(C)nn(C)c2C)c2cnn(-c3ccccc3)c2n1`, for which the slope difference is -0.333, the toxicity enhancement factor is -0.0042 (inactive) and the viability came out at 79.1%.

As for `O=C(O)c1ccccc1O`, the slope difference was -0.779, the toxicity enhancement factor was -0.0072 (inactive) and the viability came to 100%.

`c1ccc(N2CCN(c3ccccc3)C2c2ccncc2)cc1`: the slope difference is 3.19, the toxicity enhancement factor is 0.0739 (active) and the viability is 82.9%.

`Cc1ccc(/C=N/Nc2ncc(Cl)cc2Cl)s1`: the slope difference was -0.555, the toxicity enhancement factor is -0.0071 (inactive) and the viability came out at 70.4%.

In the case of `Cc1nn(C)c(C)c1NC(=O)CSc1nc(C2CC2)nc2c1cnn2-c1ccccc1`, the slope difference was -1.07, the toxicity enhancement factor is -0.0298 (inactive) and the viability is 27.3%.

As to `C=CCOc1nc2c(c(=O)n(C)c(=O)n2C)n1Cc1c(Cl)cccc1Cl`, the slope difference is -0.654, the toxicity enhancement factor was -0.0108 (inactive) and the viability worked out at 63.6%.

Regarding `COc1ccc2cc([C@H](C)C(=O)O)ccc2c1`, the slope difference was -0.665, the toxicity enhancement factor was -0.0066 (inactive) and the viability was determined as 96.6%.

For the compound `Cc1cccc2cc(CN(Cc3nnnn3C3CCCCC3)C3CCCC3)c3nnnn3c12`, the slope difference came out at 3.91, the toxicity enhancement factor was 0.117 (active) and the viability came to 74.2%.

On to `Cc1ccc(Cl)c(Nc2ccccc2C(=O)O)c1Cl`, for which the slope difference is -0.97, the toxicity enhancement factor is -0.0098 (inactive) and the viability was 92.5%.

Regarding `CCN(C(=O)c1cn(C)c(=O)c2cc(OC)c(OC)cc12)c1cc(OC)ccc1OC`, the slope difference was found to be 4.18, the toxicity enhancement factor was 0.129 (active) and the viability was determined as 77.9%.
